The record followed here is PMC5540273 (PLoS ONE, 2017).

Test systems include AURKA; AURKB; AURKC; AXL; BLK; BMPR1A; BMPR1B; BMPR2.
What all share (conditions): concentration: 1 μM, replicates: in singlicate; n = 1
The next assay deals with T1, ASK2.
T1 construct: gene MAP3K6

For the next assay, the system named is T2, BIKE.
T2 construct: gene BMP2K
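Further: KINOMEscan kinase panel screen.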

`Cc1occc1-c1ncc(OC[C@@H](N)Cc2c[nH]c3ccccc23)cc1-c1ccc2[nH]nc(C)c2c1.O=C(O)C(F)(F)F` [GSK682037]: the “%Inh” value in the assay with ASK2 is on record as 7%; in the assay on AURKA, 0%; with AURKB, 0%; in the assay with AURKC it was 53%; with AXL it was 35%; in the assay with BIKE, 90.5%. In addition, the “%Inh” value with BLK came out at 19%; with BMPR1A it was 0%; with BMPR1B, 0%; with BMPR2, 0%.
On to `CSc1cccc2c(-c3ccncn3)c(-c3ccc(F)cc3)nn12` [GW514786], for which the “%Inh” value in the assay on ASK2 is given as 29%; in the assay on AURKA it was 8%; in the assay with AURKB, 15%; with AURKC, 7%; in the assay with AXL it was 11%; in the assay on BIKE it was 8%. For the same molecule, the “%Inh” value with BLK is recorded as 19%; with BMPR1A, 10%; in the assay with BMPR1B, 0%; with BMPR2, 11%.
On to `C[C@@H](Oc1cc(-n2cnc3cc(-c4ccnc(NCCS(C)(=O)=O)c4)ccc32)sc1C(N)=O)c1ccccc1Cl` [GSK907232], for which the “%Inh” value is 7% in the assay on ASK2; 0% in the assay on AURKA; 27% in the assay on AURKB; 65% with AURKC; 91% in the assay with AXL; 97.7% with BIKE. Moreover, the “%Inh” value with BLK is reported as 30%; with BMPR1A, 21%; in the assay with BMPR1B, 0%; in the assay with BMPR2 it was 0%.
Regarding `COCCOCCOc1cc2ncc3c4ccc(C#N)cc4[nH]c3c2cc1OC`, the “%Inh” value is given as 0% with ASK2; 51% with AURKA; 83% with AURKB; 62% with AURKC; 44% in the assay on AXL; 100% in the assay with BIKE. Further, the “%Inh” value turned out to be 21% in the assay with BLK, 0% in the assay with BMPR1A, 0% with BMPR1B and 0% in the assay on BMPR2.
On to `COc1ccc(-c2coc3ccc(-c4nnc(SCc5ccc(OC)c(C(F)(F)F)c5)o4)cc23)cc1`, for which the “%Inh” value in the assay on ASK2 was 0%; with AURKA, 21%; in the assay with AURKB it was 11%; with AURKC it was 7%; in the assay with AXL, 11%; in the assay on BIKE it was 0%. In addition, the “%Inh” value is recorded as 7% in the assay on BLK, 20% in the assay with BMPR1A, 13% in the assay on BMPR1B and 14% in the assay on BMPR2.
Consider `COC(=O)Nc1nc2cc(Oc3ccc(NC(=O)Nc4cc(C(F)(F)F)ccc4F)cn3)ccc2[nH]1.Cl.Cl` [GW681170], for which the “%Inh” value with ASK2 is listed as 0%; in the assay on AURKA it was 78%; with AURKB, 40%; in the assay with AURKC, 52%; in the assay with AXL, 98.3%; with BIKE, 1%. In addition, the “%Inh” value in the assay on BLK was 31%; in the assay with BMPR1A it was 0%; in the assay on BMPR1B it was 0%; with BMPR2, 10%.
In the case of `Cl.c1ccc(-c2ccc3c(Nc4ccc5[nH]ncc5c4)ccnc3c2)nc1` [GW440137], the “%Inh” value stood at 19% in the assay on ASK2; 1% with AURKA; 3% with AURKB; 22% in the assay with AURKC; 4% with AXL; 18% with BIKE. For the same molecule, the “%Inh” value is given as 40% with BLK, 0% in the assay on BMPR1A, 31% with BMPR1B and 0% with BMPR2.
On to `CN(C)Cc1ccc(-c2ccc3c(Nc4ccc(Oc5ccccn5)cc4)ccnc3c2)o1` [GW567148], for which the “%Inh” value with ASK2 came to 0%; in the assay on AURKA, 0%; in the assay with AURKB, 81%; in the assay on AURKC, 51%; with AXL it was 2%; with BIKE, 17%. In addition, the “%Inh” value in the assay on BLK was 91.5%; in the assay on BMPR1A it was 0%; in the assay with BMPR1B, 0%; in the assay with BMPR2 it was 28%.
For the molecule `Nc1ncc(-c2ccc3nccc(-c4ccncc4)c3c2)cc1S(=O)(=O)N1CCOCC1` [GSK1627798], the “%Inh” value with ASK2 stood at 0%; in the assay on AURKA, 0%; in the assay with AURKB, 0%; with AURKC, 6%; in the assay on AXL, 36%; in the assay on BIKE, 24%. Further, the “%Inh” value was 100% in the assay with BLK, 0% with BMPR1A, 0% in the assay with BMPR1B and 0% in the assay on BMPR2.
As to `Cc1ccc(C)c(NC(=O)NC2CCN(c3ccnc(Nc4ccc(F)cc4)n3)C2)c1` (stereo not shown) [GSK1379720], the “%Inh” value with ASK2 is 0%; in the assay on AURKA, 0%; in the assay on AURKB, 48%; with AURKC, 76%; with AXL it was 0%; with BIKE, 23%. For the same molecule, the “%Inh” value with BLK amounted to 24%; in the assay on BMPR1A, 0%; in the assay on BMPR1B, 0%; in the assay on BMPR2, 21%.
For the molecule `O=C(Nc1cccc(-c2nn3ncccc3c2-c2ccnc(Nc3ccccc3)n2)c1)c1c(F)cccc1F` [GSK198271], the “%Inh” value came to 6% in the assay with ASK2; 65% with AURKA; 32% in the assay on AURKB; 64% in the assay with AURKC; 100% with AXL; 16% with BIKE. Besides, the “%Inh” value with BLK amounted to 97.5%; in the assay with BMPR1A, 0%; in the assay with BMPR1B, 0%; in the assay on BMPR2, 0%.
With `O=C(Nc1n[nH]c2cc(-c3ccoc3)ccc12)C1CC1` [SB-738481], the “%Inh” value was 5% in the assay with ASK2; 23% with AURKA; 20% in the assay with AURKB; 19% in the assay on AURKC; 37% in the assay with AXL; 35% with BIKE. In addition, the “%Inh” value with BLK was 0%; with BMPR1A, 11%; in the assay on BMPR1B, 21%; in the assay with BMPR2 it was 60%.
For `COc1cccc(C2=C(Nc3ccc(Cl)c(C(=O)O)c3)C(=O)NC2=O)c1` [SB-390769], the “%Inh” value in the assay with ASK2 stood at 100%; in the assay on AURKA, 0%; in the assay on AURKB it was 39%; in the assay on AURKC, 23%; with AXL it was 3%; in the assay on BIKE it was 16%. Further, the “%Inh” value in the assay on BLK is listed as 10%; with BMPR1A it was 0%; in the assay on BMPR1B, 0%; in the assay on BMPR2 it was 100%.
In the case of `Cc1cccc(NC(=O)Nc2ccc(Oc3ncnc4ccn(C)c34)cc2)c1`, the “%Inh” value is 0% with ASK2; 0% in the assay with AURKA; 94.9% in the assay with AURKB; 85% in the assay with AURKC; 44% with AXL; 10% with BIKE. The “%Inh” value in the assay with BLK, in the assay with BMPR1A, in the assay with BMPR1B and with BMPR2 was 0% each time.
`O=C(Nc1n[nH]c2nc(-c3ccc(O)cc3)ccc12)C1CC1` [SB-710363]: the “%Inh” value stood at 12% in the assay on ASK2; 11% with AURKA; 47% with AURKB; 0% in the assay on AURKC; 37% in the assay on AXL; 32% with BIKE. For the same molecule, the “%Inh” value in the assay on BLK worked out at 12%; with BMPR1A, 8%; in the assay on BMPR1B it was 34%; in the assay with BMPR2 it was 16%.
As to `Nc1ncnc2c1nc(-c1ccccc1)n2-c1ccccc1` [SKF-97293], the “%Inh” value in the assay with ASK2 amounted to 29%; with AURKA it was 24%; in the assay on AURKB, 47%; in the assay on AURKC, 0%; in the assay with AXL, 14%; with BIKE, 4%. The “%Inh” value in the assay with BLK was 0%; in the assay on BMPR1A, 8%; with BMPR1B it was 17%; with BMPR2 it was 46%.
